Reference: PubChem BioAssay (NCATS)
“And” between values parts separate entries of the source, which are not always exact repeats. Equal values may be shown once. Records with an inconclusive call do not appear. A call without a number means that no potency is given here. Where a structure was tested more than once in an assay, its records may differ in their call. The source made the active and inactive calls. The call rests on the fitted dose curve; in most records, active means well fitted curve in the direction sought with a large enough effect; inconclusive means small, poorly fitted or top-dose-only effect, or another doubt; inactive means no such curve, though single readings can be large; an effect the other way counts as inactive or inconclusive.

Legend:
[1] = P-glycoprotein substrates identified in KB-8-5-11 adenocarcinoma cell line, qHTS therapeutic library screen (AID 1346987); further: nearly all actives have a fitted effect of over 65% in size
In short: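 KB-8-5-11, a colchicine-selected P-gp-overexpressing KB-3-1 subline, was grown without colchicine for the assay. Cells were seeded at 500 cells/well, dosed in concentration-response and incubated 72 h at 37 degree C, 5% CO2. Viability was read by CellTiter-Glo luminescence.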

[2] = NS1 protein of Zika virus - qHTS assay to identify small molecule inhibitors in human HEK 293 cells (AID 1347053); further: nearly all actives have a fitted effect of over 55% in size
In short: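 HEK 293; 20 h pre-culture, 37 C/5% CO2; cpd 1 h pre-infection; ZIKV MR766, MOI = 0.5, 24 h, 37 C; TR-FRET NS1 readout (two anti-NS1 Abs); norm. to no-virus vs infected.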

[3] = qHTS of pediatric cancer cell lines to identify multiple opportunities for drug repurposing: Primary screen for DAOY cells (AID 1347090); further: nearly all actives have a fitted effect of over 55% in size
In short: (§1)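 Viability measured as metabolically active cells via CellTiter-Glo luminescence following 48 hours of compound exposure, 11-point dilutions in confirmatory testing. 500-1,000 cells/well plated 5 hours before dosing; controls were DMSO and 2.3 µM bortezomib.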

[4] = qHTS of pediatric cancer cell lines to identify multiple opportunities for drug repurposing: Primary screen for SK-N-MC cells (AID 1347093)
In short: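 Metabolically active cells were quantified by ATP-dependent luminescence (CellTiter-Glo, 15 min at room temperature) following 48 h treatment. Cells had been plated at 500-1,000 per well and settled for 5 h beforehand.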

[5] = qHTS of pediatric cancer cell lines to identify multiple opportunities for drug repurposing: Primary screen for BT-37 cells (AID 1347094)
In short: (§2)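 Quantitative HTS format: each compound titrated (MIPE 11 points from 0.78 nM, NPC 8 points from 0.59 nM) onto cells plated 5 hours earlier. After 48 h at 37 degrees C, CellTiter-Glo luminescence was recorded.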

[6] = qHTS of pediatric cancer cell lines to identify multiple opportunities for drug repurposing: Primary screen for NB-EBc1 cells (AID 1347095)
In short: as §2

[7] = qHTS of pediatric cancer cell lines to identify multiple opportunities for drug repurposing: Primary screen for Saos-2 cells (AID 1347097); further: nearly all actives have a fitted effect of over 40% in size
In short: as §2

[8] = qHTS of pediatric cancer cell lines to identify multiple opportunities for drug repurposing: Primary screen for SK-N-SH cells (AID 1347098); further: nearly all actives have a fitted effect of over 65% in size
In short: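 Cells (500-1,000/well) rested 5 h, then received compounds for 48 h; metabolically active cells were measured by CellTiter-Glo luminescence. Final concentrations spanned up to 46 µM (MIPE, 11-point) or 0.59 nM-46 µM (NPC, 8-point) in primary screens, 11-point in follow-ups.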

[9] = qHTS of pediatric cancer cell lines to identify multiple opportunities for drug repurposing: Primary screen for A673 cells (AID 1347092); further: nearly all actives have a fitted effect of over 45% in size
In short: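 A673 cells (500-1,000 cells/well in growth media) were pre-incubated 5 h at 37 degrees C, then exposed to compounds for 48 h. Viability was read as CellTiter-Glo luminescence; concentration-response curves came directly from the primary screen.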

[10] = qHTS of pediatric cancer cell lines to identify multiple opportunities for drug repurposing: Primary screen for SJ-GBM2 cells (AID 1347091)
In short: as §1

[11] = qHTS of pediatric cancer cell lines to identify multiple opportunities for drug repurposing: Primary screen for U-2 OS cells (AID 1347096); further: nearly all actives have a fitted effect of over 50% in size
In short: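 Viability after 48 h compound treatment at 37C, 500-1,000 cells/well, read as ATP luminescence with CellTiter-Glo. Primary screens used 11-point (MIPE, 0.78 nM-46 µM) or 8-point (NPC, 0.59 nM-46 µM) final concentrations; follow-up screens used 11-point dilutions.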

[12] = qHTS of pediatric cancer cell lines to identify multiple opportunities for drug repurposing: Primary screen for TC32 cells (AID 1347089); further: nearly all actives have a fitted effect of over 60% in size
In short: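 Luminescent CellTiter-Glo read-out of metabolically active TC32 cells after 48 h compound exposure. Primary: MIPE 11-point, 0.78 nM–46 µM; NPC 8-point, 0.59 nM–46 µM. Confirmatory: 11-point dilutions.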
Potency means the concentration at half of the fitted maximal effect.

| Compound | Potency [1] | Potency [2] | Potency [3] | Potency [4] | Potency [5] | Potency [6] | Potency [7] | Potency [8] | Potency [9] | Potency [10] | Potency [11] | Potency [12] |
| --- | --- | --- | --- | --- | --- | --- | --- | --- | --- | --- | --- | --- |
| CC[C@H]1OC(=O)[C@H](C)[C@@H](O[C@H]2C[C@@](C)(OC)[C@@H](O)[C@H](C)O2)[C@H](C)[C@@H](O[C@@H]2O[C@H](C)C[C@H](N(C)C)[C@H]2O)[C@](C)(O)C[C@H](C)C(=NOCOCCOC)[C@H](C)[C@@H](O)[C@]1(C)O | inactive | inactive | inactive | 16.6 µM (active) | inactive | inactive | inactive | 30.4 µM (active) |  |  |  |  |
| CNC(=O)c1c(-c2ccc(F)cc2)oc2cc(N(CCO)S(C)(=O)=O)c(C3CC3)cc12 | inactive | inactive | 23.5 µM (active) |  |  |  | 16.6 µM (active) | 30.4 µM (active) | 23.5 µM (active) |  |  |  |
| CN(C)CC[C@H](CSc1ccccc1)Nc1ccc(S(=O)(=O)NC(=O)c2ccc(N3CCN(Cc4ccccc4-c4ccc(Cl)cc4)CC3)cc2)cc1[N+](=O)[O-] | inactive | inactive | 18.7 µM (active) | 0.0148 µM (active) |  | 0.0418 µM (active) | 9.35 µM (active) | 7.64 µM (active) | 3.72 µM (active) | 0.0833 µM (active) | 14.8 µM (active) |  |
| CCOC(=O)[C@H]1O[C@H]1C(=O)N[C@@H](CC(C)C)C(=O)NCCC(C)C | inactive | inactive | inactive |  | inactive | inactive |  | inactive | 18.7 µM (active) |  | inactive |  |
| COc1ccc2c(c1)CC[C@H]1[C@@H]2CC[C@]2(C)[C@@H](NCCCCCCN3C(=O)C=CC3=O)CC[C@H]12 | inactive | inactive | inactive | inactive | inactive | inactive |  |  | inactive | inactive | inactive |  |
| N#CC(c1ccnc(NCCc2cccnc2)n1)c1nc2ccccc2s1 (stereo not drawn) | inactive |  | 29.6 µM (active) | 11.8 µM (active) | 24.3 µM (active) |  | 18.7 µM (active) |  | 4.69 µM (active) | 9.35 µM (active) |  | inactive |
| CCNC(=O)CCCC=CC[C@@H]1[C@H](C=CC(O)CCc2ccccc2)[C@@H](O)C[C@@H]1O (stereo partly drawn) | inactive | inactive |  | inactive |  | inactive | inactive |  | inactive | inactive | inactive |  |
| CO[C@@H]1C(N(C)C(=O)c2ccccc2)C[C@H]2O[C@]1(C)n1c3ccccc3c3c4c(c5c6ccccc6n2c5c31)C(=O)NC4=O (stereo partly drawn) | 7.43 µM (active) | inactive |  | 1.32 µM (active) | inactive |  |  | 6.07 µM (active) | 2.96 µM (active) | 2.35 µM (active) |  |  |
| COc1ccc(-c2cc(=O)c3c(O)cc(O[C@@H]4O[C@H](CO[C@@H]5O[C@@H](C)[C@H](O)[C@@H](O)[C@@H]5O)[C@@H](O)[C@H](O)[C@@H]4O)cc3o2)cc1O | inactive | inactive |  | 7.43 µM (active) | inactive | inactive | inactive |  |  |  | inactive |  |
| CC(C)n1c(C=C[C@H](O)C[C@H](O)CC(=O)O)c(-c2ccc(F)cc2)c2ccccc21 | 11.8 µM (active) | inactive | 1.87 µM (active) | 11.8 µM (active) | 19.3 µM (active) |  | 1.87 µM (active) | 6.81 µM (active) |  | 9.35 µM (active) | 14.8 µM (active) |  |
| CC(C)CNc1ccnc(NCc2csc(-c3ccccc3)n2)n1 | 18.7 µM (active) and 10.3 µM (active) | 26.4 µM (active) | 18.7 µM (active) | 10.5 µM (active) | 24.3 µM (active) |  |  |  | 11.8 µM (active) |  | inactive |  |
| COc1cc(CNC(=O)CCCCC=CC(C)C)ccc1O | inactive | inactive | inactive | inactive | inactive | inactive | inactive |  |  | inactive | inactive |  |
| Cc1c(C(=O)Nc2ccc(N3C[C@@H](C)O[C@@H](C)C3)nc2)cccc1-c1ccc(OC(F)(F)F)cc1 | inactive |  |  | 16.6 µM (active) |  | 14.8 µM (active) | 18.7 µM (active) |  | 7.43 µM (active) | 18.7 µM (active) |  | inactive |
| CN1CCC(COc2cnc(-c3cccc(Cn4nc(-c5cccc(C#N)c5)ccc4=O)c3)nc2)CC1 | inactive and 16.4 µM (active) |  | 23.5 µM (active) | 0.148 µM (active) | inactive |  | inactive | 24.1 µM (active) | 0.148 µM (active) | 0.0083 µM (active) |  |  |
| O=C(Nc1cccc(Cl)c1)Nc1ncc(CCNc2ncnc3ccsc23)s1 | 1.16 µM (active) |  |  |  |  |  | 2.96 µM (active) |  | 14.8 µM (active) |  |  | 0.739 µM (active) |
| CN(C)CCOc1ccc(-c2nc(-c3ccc4c(c3)CCC4=NO)c(-c3ccncc3)[nH]2)cc1 | inactive |  |  |  | 30.6 µM (active) | inactive | 23.5 µM (active) | 24.1 µM (active) | 18.7 µM (active) | 23.5 µM (active) |  | inactive |
